Test results: ChEMBL document CHEMBL1961873, “Compounds: GSK PKIS; Assays: Nanosyn kinase panel” (2012)

Legend:
[1] = biological target: T1, Mitogen-activated protein kinase 12 (Homo sapiens) (UniProt P53778); settings: at 1 µM;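 also: values are averaged p38gamma kinase inhibition readings, compounds tested at 1 µM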
T1 sequence (whole entry): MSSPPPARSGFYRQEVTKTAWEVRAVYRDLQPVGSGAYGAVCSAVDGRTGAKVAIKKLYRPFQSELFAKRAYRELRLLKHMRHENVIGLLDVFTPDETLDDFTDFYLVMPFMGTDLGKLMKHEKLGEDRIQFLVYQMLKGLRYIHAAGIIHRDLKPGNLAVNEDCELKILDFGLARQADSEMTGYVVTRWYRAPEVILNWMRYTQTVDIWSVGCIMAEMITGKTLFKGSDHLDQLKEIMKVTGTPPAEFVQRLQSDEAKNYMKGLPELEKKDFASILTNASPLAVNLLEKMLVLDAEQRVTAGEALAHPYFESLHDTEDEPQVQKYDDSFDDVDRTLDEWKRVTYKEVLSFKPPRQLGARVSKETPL

[2] = biological target: SRSF protein kinase 1 (Homo sapiens) (UniProt Q96SB4); settings: at 0.1 µM
Chain of SRSF protein kinase 1 (Homo sapiens) (Q96SB4 whole entry, canonical isoform): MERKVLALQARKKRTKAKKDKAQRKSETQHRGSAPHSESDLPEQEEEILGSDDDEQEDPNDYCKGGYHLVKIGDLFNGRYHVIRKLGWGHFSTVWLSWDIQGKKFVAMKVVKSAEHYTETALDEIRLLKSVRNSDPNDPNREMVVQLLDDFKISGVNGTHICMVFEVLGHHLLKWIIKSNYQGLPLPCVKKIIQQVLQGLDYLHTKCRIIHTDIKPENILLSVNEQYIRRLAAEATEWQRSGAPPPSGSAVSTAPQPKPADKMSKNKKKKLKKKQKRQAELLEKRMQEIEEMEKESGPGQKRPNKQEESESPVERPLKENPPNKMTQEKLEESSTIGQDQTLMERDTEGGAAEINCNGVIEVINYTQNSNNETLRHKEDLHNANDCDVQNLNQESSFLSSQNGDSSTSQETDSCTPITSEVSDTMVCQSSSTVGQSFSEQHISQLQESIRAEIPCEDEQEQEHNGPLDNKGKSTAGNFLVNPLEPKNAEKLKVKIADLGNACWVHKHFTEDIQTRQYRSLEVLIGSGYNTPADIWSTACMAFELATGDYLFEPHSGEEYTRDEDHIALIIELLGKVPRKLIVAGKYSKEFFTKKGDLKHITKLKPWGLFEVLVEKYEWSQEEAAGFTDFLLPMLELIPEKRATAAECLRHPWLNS

[3] = biological target: SRSF protein kinase 1 (Homo sapiens) (UniProt Q96SB4); settings: at 1 µM
[4] = biological target: Phosphatidylinositol 4,5-bisphosphate 3-kinase catalytic subunit alpha isoform (Homo sapiens) (UniProt P42336); settings: at 0.1 µM
Chain of Phosphatidylinositol 4,5-bisphosphate 3-kinase catalytic subunit alpha isoform (Homo sapiens) (P42336 whole entry, canonical isoform): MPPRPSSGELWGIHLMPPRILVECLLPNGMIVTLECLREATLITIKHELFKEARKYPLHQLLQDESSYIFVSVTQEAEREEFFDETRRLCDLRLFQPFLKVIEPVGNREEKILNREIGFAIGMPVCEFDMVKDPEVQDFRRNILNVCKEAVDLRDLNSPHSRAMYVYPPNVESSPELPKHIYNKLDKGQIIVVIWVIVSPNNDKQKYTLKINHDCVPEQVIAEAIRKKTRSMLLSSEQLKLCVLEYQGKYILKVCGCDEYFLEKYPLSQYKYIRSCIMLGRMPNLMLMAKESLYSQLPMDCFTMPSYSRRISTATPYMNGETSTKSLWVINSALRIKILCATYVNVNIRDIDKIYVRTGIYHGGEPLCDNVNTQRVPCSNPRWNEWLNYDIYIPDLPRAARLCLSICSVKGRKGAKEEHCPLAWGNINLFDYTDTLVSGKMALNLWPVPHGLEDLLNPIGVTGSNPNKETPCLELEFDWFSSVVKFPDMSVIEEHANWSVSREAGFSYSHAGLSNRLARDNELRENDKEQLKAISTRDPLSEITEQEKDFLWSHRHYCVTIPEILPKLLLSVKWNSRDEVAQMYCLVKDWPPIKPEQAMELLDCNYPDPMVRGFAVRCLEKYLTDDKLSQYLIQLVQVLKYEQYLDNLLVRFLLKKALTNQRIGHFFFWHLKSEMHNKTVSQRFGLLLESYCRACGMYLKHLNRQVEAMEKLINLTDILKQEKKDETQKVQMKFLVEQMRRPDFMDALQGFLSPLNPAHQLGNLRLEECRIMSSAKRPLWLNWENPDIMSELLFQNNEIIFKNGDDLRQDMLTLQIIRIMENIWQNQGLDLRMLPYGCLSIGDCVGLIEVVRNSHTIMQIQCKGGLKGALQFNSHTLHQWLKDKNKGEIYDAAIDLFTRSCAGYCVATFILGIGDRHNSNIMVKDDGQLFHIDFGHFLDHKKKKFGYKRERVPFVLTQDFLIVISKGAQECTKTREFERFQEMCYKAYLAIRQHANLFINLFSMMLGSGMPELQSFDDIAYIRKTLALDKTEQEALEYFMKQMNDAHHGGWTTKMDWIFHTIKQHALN

[5] = biological target: Phosphatidylinositol 4,5-bisphosphate 3-kinase catalytic subunit alpha isoform (Homo sapiens) (UniProt P42336); settings: at 1 µM
[6] = biological target: T2, Phosphatidylinositol 4,5-bisphosphate 3-kinase catalytic subunit delta isoform (Homo sapiens) (UniProt O00329); settings: at 0.1 µM
T2 sequence (whole entry): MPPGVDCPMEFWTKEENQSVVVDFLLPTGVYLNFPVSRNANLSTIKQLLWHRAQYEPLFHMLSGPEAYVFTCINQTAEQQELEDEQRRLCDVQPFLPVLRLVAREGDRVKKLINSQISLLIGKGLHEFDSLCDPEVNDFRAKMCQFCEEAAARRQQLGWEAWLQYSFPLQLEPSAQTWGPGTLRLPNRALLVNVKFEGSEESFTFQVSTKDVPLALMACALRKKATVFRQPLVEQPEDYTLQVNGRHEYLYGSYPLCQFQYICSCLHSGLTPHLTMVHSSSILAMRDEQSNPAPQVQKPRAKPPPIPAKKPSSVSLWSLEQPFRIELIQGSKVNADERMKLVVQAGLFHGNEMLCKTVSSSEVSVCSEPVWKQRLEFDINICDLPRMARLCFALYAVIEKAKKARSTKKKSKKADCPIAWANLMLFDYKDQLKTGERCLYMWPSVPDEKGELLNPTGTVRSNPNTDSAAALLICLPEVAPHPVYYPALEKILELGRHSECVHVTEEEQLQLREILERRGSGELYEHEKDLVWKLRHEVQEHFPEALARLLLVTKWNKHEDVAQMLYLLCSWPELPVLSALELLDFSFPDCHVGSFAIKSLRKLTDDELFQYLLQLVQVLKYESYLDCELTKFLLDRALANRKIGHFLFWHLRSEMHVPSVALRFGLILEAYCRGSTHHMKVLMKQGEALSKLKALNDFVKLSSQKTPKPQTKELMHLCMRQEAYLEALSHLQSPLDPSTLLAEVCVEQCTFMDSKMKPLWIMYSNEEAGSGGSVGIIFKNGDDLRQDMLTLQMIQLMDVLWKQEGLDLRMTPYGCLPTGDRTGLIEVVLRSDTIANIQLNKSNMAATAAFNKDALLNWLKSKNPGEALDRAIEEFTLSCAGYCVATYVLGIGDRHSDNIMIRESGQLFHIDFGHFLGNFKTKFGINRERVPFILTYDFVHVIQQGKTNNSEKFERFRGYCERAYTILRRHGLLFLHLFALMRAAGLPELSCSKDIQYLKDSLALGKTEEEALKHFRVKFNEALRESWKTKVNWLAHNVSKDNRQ

[7] = biological target: T2, Phosphatidylinositol 4,5-bisphosphate 3-kinase catalytic subunit delta isoform (Homo sapiens); settings: at 1 µM
[8] = biological target: Phosphatidylinositol 4-kinase beta (Homo sapiens) (UniProt Q9UBF8); settings: at 0.1 µM
Chain of Phosphatidylinositol 4-kinase beta (Homo sapiens) (Q9UBF8 2-816 limits assumed): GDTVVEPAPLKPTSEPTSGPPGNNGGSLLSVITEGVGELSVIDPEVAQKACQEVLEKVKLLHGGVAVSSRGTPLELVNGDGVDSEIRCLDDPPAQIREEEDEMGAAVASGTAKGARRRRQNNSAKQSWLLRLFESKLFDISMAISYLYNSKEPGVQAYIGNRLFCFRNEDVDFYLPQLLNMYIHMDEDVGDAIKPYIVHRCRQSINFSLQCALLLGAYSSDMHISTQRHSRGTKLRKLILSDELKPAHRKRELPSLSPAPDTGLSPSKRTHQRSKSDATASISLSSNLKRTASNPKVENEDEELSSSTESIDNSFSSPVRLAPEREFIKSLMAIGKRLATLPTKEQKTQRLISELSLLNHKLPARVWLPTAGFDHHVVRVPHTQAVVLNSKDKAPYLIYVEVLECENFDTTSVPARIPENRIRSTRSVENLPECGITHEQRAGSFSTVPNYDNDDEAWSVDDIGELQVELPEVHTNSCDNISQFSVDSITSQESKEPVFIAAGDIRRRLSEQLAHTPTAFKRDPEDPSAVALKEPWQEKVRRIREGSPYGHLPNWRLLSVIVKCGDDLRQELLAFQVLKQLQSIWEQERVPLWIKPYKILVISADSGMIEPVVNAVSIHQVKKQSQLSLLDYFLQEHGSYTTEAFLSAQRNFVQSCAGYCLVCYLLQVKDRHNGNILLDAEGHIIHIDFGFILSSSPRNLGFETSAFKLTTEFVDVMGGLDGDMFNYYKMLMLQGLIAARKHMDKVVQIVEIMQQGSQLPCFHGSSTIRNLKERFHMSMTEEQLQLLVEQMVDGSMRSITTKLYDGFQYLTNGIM

[9] = biological target: Phosphatidylinositol 4-kinase beta (Homo sapiens) (UniProt Q9UBF8); settings: at 1 µM
[10] = biological target: Sphingosine kinase 1 (Homo sapiens) (UniProt Q9NYA1); settings: at 0.1 µM;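 also: mean percent inhibition of SPHK1 activity, measured within the GSK PKIS screening panel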
Chain of Sphingosine kinase 1 (Homo sapiens) (Q9NYA1 whole entry): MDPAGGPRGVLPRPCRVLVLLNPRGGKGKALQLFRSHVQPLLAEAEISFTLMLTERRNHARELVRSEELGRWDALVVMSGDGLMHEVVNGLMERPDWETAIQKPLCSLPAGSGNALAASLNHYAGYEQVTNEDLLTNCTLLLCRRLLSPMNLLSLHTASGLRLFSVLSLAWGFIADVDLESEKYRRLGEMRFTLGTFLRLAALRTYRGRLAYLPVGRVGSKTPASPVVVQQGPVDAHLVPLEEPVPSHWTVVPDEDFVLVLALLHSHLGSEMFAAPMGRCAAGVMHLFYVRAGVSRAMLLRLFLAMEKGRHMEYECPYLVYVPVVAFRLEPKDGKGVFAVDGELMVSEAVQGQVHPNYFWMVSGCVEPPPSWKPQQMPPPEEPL

Compound	inhibition [1] [%]	inhibition [2] [%]	inhibition [3] [%]	inhibition [4] [%]	inhibition [5] [%]	inhibition [6] [%]	inhibition [7] [%]	inhibition [8] [%]	inhibition [9] [%]	inhibition [10] [%]
CCn1c(-c2nonc2N)nc2c(N3CCCC3)nccc21	-1.61	0.36	0.58	-1.75	-0.26	0.19	0.29	-6.46	-2.5	2.26
O=C1NC(=O)C(N2CCc3ccccc32)=C1c1ccc(Cl)cc1	3.35	-1.77	-3.78	4.21	6.29	3.6	5.56	-1.76	-1.34	–
COc1cc2ncn(-c3cc(OCc4ccccc4Cl)c(C(N)=O)s3)c2cc1OC	0.85	-1.26	-1.23	0.86	19.6	0.19	18.4	-5.9	1.54	2.8
Nc1nc(-c2ccccn2)c(-c2ccc3ncccc3n2)s1	1.76	-1.15	-0.55	4.05	5.74	2.87	3.05	4.8	0.96	-1.16
O=C(Nc1n[nH]c2nc(-c3ccco3)c(Br)cc12)C1CC1	2.11	-4.07	-5.19	5.44	4.94	2.6	3.08	0.77	5.14	0.46
CS(=O)(=O)CCNCc1ccc(-c2ccc3ncnc(Nc4ccc(OCc5ccccc5)c(Cl)c4)c3c2)o1	6.3	-1.42	1.52	-1.12	-0.19	-2.16	-1.17	-0.03	3.61	1.23
Cc1ccc(NC(=O)c2ccnc(N3CCCC3)c2)cc1-c1ccc(C(=O)NCC2CC2)cc1	4.14	-2.03	-3.61	4.02	14.5	3.4	14.4	-4.29	-0.13	-0.32
CC1=C(C(=O)Nc2ccc3[nH]ncc3c2)C(c2ccc(F)cc2)NC(=O)N1 (stereo unspecified)	1.7	-0.16	-1.24	2.51	5.96	2.41	3.62	1.44	1.28	1.05
Cc1cccc(-c2n[nH]cc2-c2ccc3ncccc3n2)n1	0.57	-1.35	-1.16	-0.95	1.78	-0.15	0.53	1.57	4.48	-2.56
Fc1cccc(COc2ccc(Nc3ncnc4sc(-c5cccs5)cc34)cc2Cl)c1	0.86	0.18	-1.11	0.9	4.07	-0.78	2.29	0.44	-0.43	-1.15
Nc1ncnc2occ(-c3ccc(NC(=O)Nc4cc(C(F)(F)F)cc(C(F)(F)F)c4)cc3)c12	10.2	-0.82	0.68	0.61	2.7	2.62	3.45	1.16	2.78	0.12
Cn1cc(C=C2C(=O)Nc3cccnc32)c2ccccc21	2.65	-3.21	-4.48	2.82	7.17	1.38	3.54	0.42	4.05	-3.04
COc1cccc(-n2ncc3c(N/N=C/c4cccc(F)c4)ncnc32)c1	2.67	-1.75	-2.37	2.47	4.79	2.15	5.82	2.02	-7.13	-0.37
Cc1ccc(C(=O)NC2CCCCC2)cc1-c1ccc(C(=O)NCC2CC2)cc1	1.27	-2.04	-2.48	1.35	-0.53	1.89	1.33	3.97	-5.9	-7.61
CN(C)c1cc2c(Nc3ccc4nc(Cc5ccccc5)[nH]c4c3)ncnc2cn1	2.45	-1.74	-1.6	7	8.83	7.22	8.91	-2.6	5.38	-1.38
COc1ccc(COc2ccc(Cc3cnc(N)nc3N)cc2OC)cc1	1.41	-0.52	-2.52	0.14	1.07	-0.96	0.68	2.15	-1.98	-3.33
CCn1c(-c2nonc2N)nc2cnc(Oc3cccc(NC(=O)c4ccc(OCCN5CCOCC5)cc4)c3)cc21	3.67	-1.96	-3.13	2.83	3.79	1.26	3.06	-7.57	-2.56	3.68
CNC(=O)c1cncc(/C=C/c2c(Cl)cccc2Cl)c1	6.19	-3.5	-0.45	2.99	2.83	0.54	0.66	-0.69	2.57	-1.45
CCN1CCC(CC(=O)Nc2n[nH]c3nc(-c4cccs4)c(Br)cc23)CC1	-2.22	1.28	1.67	-1.25	-0.57	0.69	2.28	4.28	-0.5	-0.97
COc1cc2ncn(-c3cc(O[C@H](C)c4ccccc4Cl)c(C(N)=O)s3)c2cc1OC	3.72	0.35	7.77	7.21	36.1	13.6	59.9	2.43	-0.59	1.83

Compound	inhibition [1] [%]	inhibition [2] [%]	inhibition [3] [%]	inhibition [4] [%]	inhibition [5] [%]	inhibition [6] [%]	inhibition [7] [%]	inhibition [8] [%]	inhibition [9] [%]	inhibition [10] [%]
COc1cc2ncn(-c3cc(O[C@@H](C)c4ccccc4Cl)c(C(N)=O)s3)c2cc1OC	3.72	-2.61	-2.08	4.55	11.5	2.44	10.6	3.29	-6.07	1.31
CCc1cccc(NC(=O)Nc2ccc(Oc3ccc4nc(NC(=O)OC)[nH]c4c3)cc2)c1	1.54	0.34	1.37	0.8	2.44	0.28	3.23	5.24	-4.52	–
NC(=O)c1cccc(Nc2nccc(Nc3cccc4[nH]ncc34)n2)c1	1.3	1.99	2.55	-1.08	6.41	1.39	10.7	4.75	10.2	-1.36
CCn1c(-c2nonc2N)nc2cncc(C(=O)N3CC[C@H](N)C3)c21	3.17	-1.03	-0.35	5.37	4.64	3.17	3.95	-6.46	-9.74	-0.79
O=C1NC(=O)C(c2ccc(Cl)cc2)=C1Nc1ccc(Cl)c(C(=O)O)c1	-2.21	1.64	3.21	1.09	2.23	3.38	2.76	-1.72	-4.96	-1.27
Cc1cc(O)cc(C)c1/C=C/c1cncc(-c2nn[nH]n2)c1	3.07	-1.87	-2.36	3.19	5.13	2.19	6.52	-5.96	-0.98	0.56
Fc1cccc(COc2ccc(Nc3ncnc4cc(-c5ccc[nH]5)sc34)cc2Cl)c1	2.1	-1.71	-1.58	3.58	10.8	2.77	9.44	-8.05	2.94	1.48
CS(=O)(=O)Nc1ccc(N/C=C2\C(=O)Nc3ccccc32)cc1	-0.19	1.24	1.9	-2.27	-1.98	-1.26	-0.45	-4.55	-0.72	-0.88
NS(=O)(=O)c1ccc(N/N=C2\C(=O)Nc3ccc(C(=O)NCCc4c[nH]cn4)cc32)cc1	2.64	-1.35	-0.63	2.2	4.76	1.71	2.03	-6.38	-1.44	-1.35
COc1cc(C)c(NC(=O)CN(C)C)cc1Nc1nc(Nc2cccc(F)c2C(N)=O)c2cc[nH]c2n1	1.38	-2.61	-3.29	0.75	0.03	0.12	2.2	5.07	1.45	–
COc1ccc(-c2ccncc2)cc1C(N)=O	5.57	-3.43	-2.49	5.07	4.31	2.29	3.83	-1.68	4.03	1.01
Cc1nnc(-c2ccc(C)c(-c3ccc(C(=O)Nc4cccc(C#N)c4)cc3)c2)o1	1.19	-1.96	-1.67	2.12	1.71	1.98	1.12	-1.86	0.49	-2.17
CS(=O)(=O)CCN(CC#N)Cc1ccc(-c2ccc3ncnc(Nc4ccc(OCc5cccc(F)c5)c(Cl)c4)c3c2)o1	2.68	-2.4	-1.01	2.09	4.03	1.1	4.27	2.65	3.34	1.82
CC(C)=Cc1cccc2c1/C(=N/Nc1ccc(S(N)(=O)=O)cc1)C(=O)N2	-0.16	0.13	2.55	0.06	1.06	0.23	1.67	1.78	3.22	2.28
N#Cc1c(NC(=O)c2cccc3ccccc23)sc2c1CCCC2	2.56	-2.33	-3.29	1.58	4.62	2.32	4.96	-2.84	-0.74	-0.7
Cc1nn(C)c2cc(N(C)c3ccnc(Nc4cccc(S(N)(=O)=O)c4)n3)ccc12	2.2	-1.51	-1.14	6.6	30.8	10.5	53.8	–	-0.74	-0.2
COc1cc2c(cc1Nc1nc(N3CCc4ccccc43)c3cc[nH]c3n1)N(C(=O)CN(C)C)CC2	1.21	-1.43	-3.76	0.76	2.92	1.22	3.33	1.21	2.11	0.07
COc1cc2ncn(-c3cc(OCc4ccccc4C(F)(F)F)c(C(N)=O)s3)c2cc1OC	6.13	-1.32	0.47	4.61	18.7	2.08	15.9	-3.15	1.79	1.28
Nc1ncnc2occ(-c3ccc(NC(=O)Nc4cccc(C(F)(F)F)c4)cc3)c12	37.5	1.49	18.5	4.75	4.88	1.25	4.92	-1.39	1.22	0.57
